# Measured values: PubChem BioAssay (NCI)
# This is part of a sample that, as a whole, favours compounds with a hit. Of some 79,000 tested, about 15% had one in any assay. Values without a mark were called inactive. Active and inactive are the calls of the source. Rule as the data show it: active = growth inhibition above about 70%; inactive = the rest.
# Assays:
# [1] = NCI Yeast Anticancer Drug Screen. Data for the rad50 strain (AID 155);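 also: 0% = growth of vehicle-only cultures of the same strain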; settings: S. cerevisiae rad50 strain growth inhibition, stronger effect = higher value
# Procedure, shortened: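 Compounds were tested on a yeast strain with an engineered DNA damage repair alteration; the reported value is growth inhibition normalised to vehicle treatment.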
# [2] = NCI Yeast Anticancer Drug Screen. Data for the mec2-1 strain (AID 157); settings: S. cerevisiae mec2-1 strain, stronger effect = higher value
# Procedure, shortened: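 Test agents were screened against the mec2-1 yeast strain, with defined DNA repair or cell cycle alteration. Growth was scored as inhibition against vehicle-only controls.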
# [3] = NCI Yeast Anticancer Drug Screen. Data for the sgs1 mgt1 strain (AID 161);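 also: 0% = growth of cultures given vehicle only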; settings: S. cerevisiae sgs1 mgt1 strain, stronger effect = higher value
# Procedure, shortened: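 Genetically altered yeast, compound exposure, growth inhibition relative to vehicle.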
# [4] = NCI Yeast Anticancer Drug Screen. Data for the cln2 rad14 strain (AID 165);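 also: 0% = growth equal to vehicle treated cultures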; settings: S. cerevisiae cln2 rad14 strain, stronger effect = higher value
# Procedure, shortened: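 Growth of compound-exposed yeast (cln2 rad14 genotype) measured and expressed as inhibition relative to vehicle.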
# [5] = NCI Yeast Anticancer Drug Screen. Data for the bub3 strain (AID 167); settings: S. cerevisiae bub3 mutant strain, stronger effect = higher value
# Procedure, shortened: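 Growth of a checkpoint-deficient yeast mutant is measured after compound exposure. Values represent inhibition relative to vehicle.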
# [6] = NCI Yeast Anticancer Drug Screen. Data for the mlh1 rad18 strain (AID 175); settings: S. cerevisiae mlh1 rad18 strain growth inhibition, stronger effect = higher value
# Procedure, shortened: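 In this whole-cell yeast screen, a strain with altered DNA damage repair is challenged with compound, and its growth is measured against matched vehicle-treated controls.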
# [7] = at 5.0 µM (retest, dose inferred, filed as 0.5)
# [8] = at 50.0 µM (retest, dose inferred, filed as 5.0)
SMILES,"growth inhibition [1, 7]","growth inhibition [1, 8]",growth inhibition ([1]; at 50.0 µM),"growth inhibition [2, 7]","growth inhibition [2, 8]",growth inhibition ([2]; at 50.0 µM),"growth inhibition [3, 7]","growth inhibition [3, 8]",growth inhibition ([3]; at 50.0 µM),"growth inhibition [4, 7]","growth inhibition [4, 8]",growth inhibition ([4]; at 50.0 µM),"growth inhibition [5, 7]","growth inhibition [5, 8]",growth inhibition ([5]; at 50.0 µM),"growth inhibition [6, 7]","growth inhibition [6, 8]",growth inhibition ([6]; at 50.0 µM)
COC1OC(CN=[N+]=[N-])C(OC(=O)c2ccccc2)C(OC(C)=O)C1OC(C)=O (stereo not given),-3%,-3%,7.35%,-24%,23%,9.8%,-192%,-1%,18.1%,2%,-2%,0%,61%,73% (active),80% (active),13%,13%,18.2%
CN(C)C(=S)/N=c1\sn(C)/c(=N\C(=S)N(C)C)n1C,-30%,-14%,-0.5%,-11%,-11%,-5.9%,5%,7%,-5.6%,-27%,-36%,-75.8%,-13%,-17%,0.6%,-7%,-8%,19.8%
N#Cc1ccc(C2Oc3ccc(Cl)cc3C=C2[N+](=O)[O-])cc1 (stereo not given),98% (active),99% (active),84.7% (active),100% (active),99% (active),75.7% (active),100% (active),99% (active),91.2% (active),98% (active),98% (active),88.7% (active),98% (active),98% (active),75.6% (active),99% (active),99% (active),83.3% (active)
NC(=Nc1cc2ccccc2c2ccccc12)Nc1cc2ccccc2c2ccccc12,87% (active),97% (active),85.8% (active),91% (active),99% (active),77.2% (active),89% (active),99% (active),95.3% (active),45%,96% (active),95% (active),35%,97% (active),97.7% (active),97% (active),97% (active),97.5% (active)
CC(C)C1=CC23CCC4C(C)(C(=O)O)CCCC4(C)C2CC1C1C(=O)C=CC(=O)C13 (stereo not given),86% (active),93% (active),94.3% (active),81% (active),97% (active),96.3% (active),82% (active),97% (active),90.2% (active),75% (active),96% (active),62%,91% (active),96% (active),96.9% (active),88% (active),97% (active),55.4%
